Source: PubChem
Most compounds without a hit are left out; they make up all but 2.9% or so of the library.
GALC G270D up – A Novel Cell-Based Assay to Identify Small Molecules for B -Galactocerebrosidase | P54803 | 145M-Twi-hGALC-G270D cells, HMU-beta-Gal fluorescence, 48 h | Potency, µM (titrated, usually from 57.5 µM), usual class: activators | 0.1% of 45,000 active; further: potency means the concentration at half of the fitted maximal effect; 0% is about no effect; nearly all actives have a fitted effect of over 65% in size
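qHTS, 1536-well; 145M-Twi-hGALC-G270D cells (WT line also made) in DMEM/F12 + 10% FBS; compound incubation on live cells; HMU-β-gal 0.1 mM final, pH 5.2, NaTC; carbonate stop; fluorescence increase = enhanced residual activity.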
GPR32 ag – qHTS for Agonists of Human Resolvin D1 Receptor DRV1; Probable G-protein coupled receptor 32 (Homo sapiens), O75388; CHO-K1 GPR32 beta-arrestin PathHunter luminescence, 90 min; zero percent set by DMSO-only wells; activation, % at 76.9 µM; 2.5% of 48,000 active; AID 1346428, 2018;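 active means activation of at least 60% and not above a set upper limit, about 1 call in 100 departs from these limits; inconclusive means activation of 40% to 60%, or above that upper limit; inactive means activation under 40%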; further: 0% is about no effect
Target sequence (O75388 whole entry, looked up): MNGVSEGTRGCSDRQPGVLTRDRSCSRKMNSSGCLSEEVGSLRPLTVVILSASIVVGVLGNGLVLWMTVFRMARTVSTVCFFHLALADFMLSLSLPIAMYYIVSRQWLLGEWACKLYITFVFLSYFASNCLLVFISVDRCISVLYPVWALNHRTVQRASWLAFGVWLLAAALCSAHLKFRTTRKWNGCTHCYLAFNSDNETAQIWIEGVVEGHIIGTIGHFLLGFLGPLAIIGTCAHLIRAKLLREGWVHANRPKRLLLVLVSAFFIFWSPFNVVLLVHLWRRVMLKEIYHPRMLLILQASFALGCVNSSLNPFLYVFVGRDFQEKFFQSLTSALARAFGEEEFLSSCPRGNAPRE
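Using DMSO wells as EC0, agonist-induced signal was taken as chemiluminescence from beta-Gal reconstituted upon beta-arrestin recruitment to GPR32 in CHO-K1 cells after 90 min compound treatment.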
TSG101-PTAP inh – qHTS Validation Assay for Inhibitors of HIV-1 Budding by Blocking the Interaction of PTAP/TSG101: Sytravon Library Screen. AID 1347069, 2019. Tumor susceptibility gene 101 protein (Homo sapiens), Q99816. 44,000 tested, under 10 active. Potency, µM (doses to about 115 µM), hits mostly inhibitors. Fluorescence polarization, FITC-PTAP peptide/Tsg101, 20 min; further: potency means the concentration at half of the fitted maximal effect; 0% is about no effect
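qHTS FP binding, 20 min r.t.: 10 uM Tsg101 domain + 50 nM FITC-PTAP peptide, pH 7.5 HEPES buffer with TCEP and EDTA.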
B2AR arrestin ag – qHTS assay of beta-arrestin-biased ligands of beta2-adrenergic receptor: NCGC Sytravon Library Screen; HTLA Tango cells, beta-arrestin recruitment, luciferase luminescence, 18 h; Potency, µM (highest dose often 46.1 µM), hits mostly activators; 44,000 tested, under 10 active; AID 1347077, 2019;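 further: potency means the concentration at half of the fitted maximal effect; 0% = DMSO and full agonism = EC100 isoproterenol or metaproterenol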
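Receptor–beta-arrestin recruitment read by tTA-responsive luciferase: compound titrations (up to 46 µM) incubated 18 h with Tango cells, then luminescent substrate 15 min at room temperature. Concentration-response fits classified by r2, efficacy and activity.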
* = called active by the depositor; i = inactive; ? = inconclusive; . = not tested or not shown; ! = a repeat was not active; [ ] = remark or other dose. Unless noted, the call rests on the fitted dose curve; in most records, active means well fitted curve in the direction sought with a large enough effect; inconclusive means small, poorly fitted or top-dose-only effect, or another doubt; inactive means no such curve, though single readings can be large; an effect the other way counts as inactive or inconclusive.

SMILES | GALC G270D up | GPR32 ag | TSG101-PTAP inh | B2AR arrestin ag
CCC(C)n1c(=N)c(C(=O)NC2CCCC2)cc2c(=O)n3ccccc3nc21 (centres undefined) | 10µM* | 1 | i | i
Cc1cc(N2CCN(C)CC2)nc2ccc(NC(=O)Nc3ccccc3Br)cc12 | i | 103* | i | i
Cc1ccccc1Cn1c(=O)n(CCCCCC(=O)NCc2ccc3c(c2)OCO3)c(=O)c2sccc21 | i | -26 | i | i
COCCCn1c(=N)c(C(=O)NC2CCCC2)cc2c(=O)n3cccc(C)c3nc21 | 25µM* | -4 | i | i
COc1ccc(-n2c(SCC(=O)N3CCCc4ccccc43)nc3c([nH]c4ccccc43)c2=O)cc1 | i | 35 | i | i
COCCCn1c(=N)c(C(=O)NC2CCCC2)cc2c(=O)n3cc(C)ccc3nc21 | i | 0 | i | i
CC(=O)Nc1ccn(C2COC(COC(=O)c3ccccc3)O2)c(=O)n1 (centres undefined) | i | -1 | . | .
C#Cc1ccc(-c2ccccc2F)cc1 | i | 10 | . | .
Cc1cc(=O)oc2c3c(ccc12)OCN(Cc1ccccc1Cl)C3 | ? | -1 | i | i
Cc1ccc(NC(=O)CSc2nc3ccc(NC(=O)c4ccco4)cc3s2)cc1 | i | 99* | i | i
OC[C@H]1O[C@H](O[C@]2(CCl)O[C@H](CCl)[C@@H](O)[C@@H]2O)[C@H](O)[C@@H](O)[C@H]1Cl | i | 6 | . | .
O=C(Nc1nonc1-c1ccc(Br)cc1)c1ccco1 | i | 71* | i | i
CCN(CC)CCCNC(=O)c1ccc2c(c1)NC(=O)C(CS(=O)(=O)Cc1cccc(Br)c1)N2 (centres undefined) | 35µM* | -11 | i | i
O=C1NC(=O)/C(=C/c2ccc3nccnc3c2)S1 | . | -2 | . | .
Cc1cccc(OCC(=O)Nc2ccc3oc(-c4ccccc4F)nc3c2)c1 | i | 121* | i | i
CCOc1ccc(CNS(=O)(=O)c2ccc3c(c2)CC(C)N3C(C)=O)cc1OC (centres undefined) | i | ? | i | i
O=C(COc1ccccc1Cl)Nc1ccc2oc(-c3ccccc3F)nc2c1 | i | -8 | i | i
Cc1cc(O)c(C)c(C)c1O | i | -11 | . | .
CCc1ccc(NS(=O)(=O)c2ccc(NC(=O)N3CCCC3)cc2)cc1 | i | 69* | i | i
C[C@H](N)C(=O)N[C@@H](C)C(=O)NC1[C@H]2CN(c3nc4c(cc3F)c(=O)c(C(=O)O)cn4-c3ccc(F)cc3F)C[C@@H]12 (some centres undefined) | i | -1 | . | .
CCCCN(CC)C(=O)c1cc2c(=O)n3cccc(C)c3nc2n1C | i | -18 | i | i
Clc1cccc(-n2cc(-c3ccccc3)c3c(N4CCCCC4)ncnc32)c1 | i | -14 | i | i
COc1ccc(NC(=O)Cn2cnc3ccc(S(=O)(=O)N4CCC(C)CC4)cc3c2=O)cc1OC | i | 113* | i | i
CCOc1ccccc1N1CC(c2nc3ccccc3n2CCCOc2ccc(OC)cc2)CC1=O (centres undefined) | i | 1 | i | i
COc1ccc(Cl)cc1N(C)C(=O)C(=O)Nc1ccc2nc3n(c(=O)c2c1)CCCCC3 | i | 80* | i | i
SMILES | GALC G270D up | GPR32 ag | TSG101-PTAP inh | B2AR arrestin ag
COc1ccc(CNC(=O)c2oc3c(c2C)-c2nn(Cc4ccccc4Cl)cc2CC3)cc1 | i | -16 | i | i
CCc1c(C)c2ccc3c(c2oc1=O)CN(Cc1ccccc1)CO3 | 25µM* | 48 | i | i
CC(C)(C)c1ccc(OCC(=O)Nc2ccc(S(=O)(=O)Nc3ncccn3)cc2)cc1 | i | 79* | i | i
Cc1ccc(NC(=O)Nc2ccc3snnc3c2)cc1C | i | 66* | i | i
CCN(c1ccccc1)S(=O)(=O)c1ccc(-c2cc(C)no2)s1 | i | -30 | i | i
CC(=O)Nc1c(C(=O)Nc2cccc(C)c2)nnn1-c1ccc(C)cc1 | i | 119* | i | i
Cc1ccc(C)c(Nc2nn3c(=O)c4ccc(C(=O)NCc5ccccc5)cc4nc3s2)c1 | i | 63* | i | i
O=C(CC1N=C2c3ccccc3N=C(SCc3ccc(Cl)cc3)N2C1=O)NCCc1ccccc1 (centres undefined) | i | 74* | i | i
CCN1CCCC1CN (centres undefined) | i | 0 | . | .
COC(=O)CCc1ccc(OCC(O)CNC(C)C)cc1 (centres undefined) | i | -5 | . | .
CCN[C@@H]1C[C@H](N)[C@@H](OC2OC(CN)=CCC2N)[C@H](O)[C@H]1O[C@H]1OC[C@](C)(O)[C@H](NC)[C@H]1O (some centres undefined) | i[0.46 µM] | 8 | . | .
Cc1cccc(NC(=O)COC(=O)CCCC2=NS(=O)(=O)c3ccccc3N2)c1 | i | 13 | i | i
NC(=O)NC1N=C([O][Al])NC1=O (centres undefined) | i | -5 | . | .
CCN(CC)c1cc(C)c2cc(NC(=O)c3ccc(F)cc3Cl)ccc2n1 | i | 18 | i | i
CN1C(=O)c2ccccc2C1=O | i | 14 | . | .
COc1ccc(NC(=O)c2sc3nc4c(cc3c2N)CCCCCC4)cc1 | i | 74* | i | i
O=C(NC1CCCC1)c1cc(Nc2cccc(C(F)(F)F)c2)nc2ccccc12 | i | 96* | i | i
Cc1ccc(NC(=O)C2CCN(S(=O)(=O)c3cccc4nsnc34)CC2)cc1F | i | 93* | i | i
O=C(NC1CCCC1)c1c[nH]c2ccc(S(=O)(=O)Nc3cccc(C(F)(F)F)c3)cc2c1=O | i | 82* | i | i
Cc1cccc(OCC(=O)Nc2ccc3nc(Nc4cccc(C(F)(F)F)c4)cc(C)c3c2)c1 | i | 76* | i | i
CC(=O)c1ccc(NS(=O)(=O)c2ccc3[nH]c4c(c3c2)CCCCCC4)cc1 | i | 73* | i | i
CCCNCC(O)COc1ccccc1C(=O)CCc1ccccc1 (centres undefined) | i | 87*! | . | .
CCn1nc(C)c(CCN(C)C(=O)Nc2cc(Cl)c(OC)cc2OC)c1C | i | 3 | i | i
Cc1ccccc1-c1ncnn1-c1sc2c(c1C#N)CCCCC2 | i | 106* | i | i
Cc1ccc(C(=O)Nc2nnc(S(=O)(=O)N(C)Cc3ccc(F)cc3)s2)cc1 | i | 18 | i | i
